# Bioassay records (PubChem)
# An excerpt weighted towards active compounds, which were near 21% of everything screened.
# SARS PLP yeast = SARS-CoV PLP inhibition in yeast; Potency, µM (highest dose often 32.9 µM), without a hit: top-dose activity, positive = growth rescue, actives largely listed as activators; S. cerevisiae expressing SARS-CoV PLpro, growth rescue; 330,000 compounds, 0.19% hits; note: potency is the fitted concentration of half-maximal effect; 0% is about no effect; nearly all actives have a fitted effect of over 55% in size
# Pf growth 48h = P. falciparum growth inhibition at 48 hours (one generation) | P. falciparum luciferase growth in erythrocytes, 48 h | Potency, µM (titrated, usually from 28.7 µM), for the others: at the highest dose activity change, negative = inhibition, most hits filed as inhibitors | 310,000 compounds, 5.9% hits; active = well fitted inhibition curve with a large enough effect; inconclusive = small, poorly fitted or top-dose-only effect, or another doubt; inactive = no such curve, though single readings can be large or run the other way; note: potency is the fitted concentration of half-maximal effect; % is set by controls: 0 for no effect and ±100 for the full control effect
#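 Erythrocytes infected with P. falciparum carrying an integrated firefly luciferase reporter (2% hematocrit, 0.1% parasitemia final) were exposed to compounds in RPMI 1640 with 0.5% Albumax at 37 C, 5% CO2. Growth inhibition was scored as reduced luminescence.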
# Shiga inhibitor = blocks Shiga toxin action in Vero cells; Vero cells, Shiga toxin protein synthesis inhibition reporter; inhibition, % at 38.7 µM; 290,000 compounds, 9.2% hits; AID 2315; in the data active = inhibition mostly above about 28%, no sharp cut-off; inactive = mostly below about 43%; note: 0% is about no effect
# Pf growth 96h = inhibits malaria parasite growth, 96 h. P. falciparum luciferase reporter growth, 96 h. Potency, µM (series often up to 28.7 µM), without a hit: top-dose activity change, negative = inhibition, hits mostly inhibitors. 320,000 compounds, 6.9% hits. AID 504834; active = well fitted inhibition curve with a large enough effect; inconclusive = small, poorly fitted or top-dose-only effect, or another doubt; inactive = no such curve, though single readings can be large or run the other way; note: potency is the fitted concentration of half-maximal effect; % is set by controls: 0 for no effect and ±100 for the full control effect
#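 Erythrocytes infected with luciferase-expressing P. falciparum were dispensed at 2% hematocrit and 0.05% parasitemia (final), then incubated with compounds 96 hours at 37 C in 5% CO2. Luminescence after detection reagent addition reported growth.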
# NS1 function inh = inhibitors of influenza NS1 protein function; Potency, µM (titrated, usually from 46.1 µM), without a hit: at the highest dose activity, positive = more growth; 270,000 compounds, 0.4% hits; AID 2326; note: potency is the fitted concentration of half-maximal effect; actives are rising curves; nearly all actives have a fitted effect of over 50% in size
#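 Read-out: OD600 growth recovery of NS1-expressing budding yeast. Cells grown overnight at 30C in -URA glucose medium, washed, resuspended and diluted 1:100 in 2% galactose assay medium, pH 6.0. Same strain lacking NS1 served as positive control.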
# CHX counter = affects cycloheximide protein synthesis inhibition readout, counter-screen | max response, % | cell reporter, cycloheximide protein synthesis inhibition counterscreen | 300,000 compounds, 12% hits | AID 2314; in the data active = max response mostly above about 13%, no sharp cut-off; inactive = mostly below about 14%; note: read at 38.3 µM for the half of the compounds with a filed dose; 0% is about no effect
# * hit, by the source's call; ? = inconclusive; / = no result shown. Unless noted, calls come from the whole dose curve.
SMILES,SARS PLP yeast,Pf growth 48h,Shiga inhibitor,Pf growth 96h,NS1 function inh,CHX counter
Cc1cccc(Nc2nc(N)nc(CSc3nccc(C)n3)n2)c1,2.5%,-8.7%,49.1,?,-7.7%,5.7
COc1ccc(S(=O)(=O)N2CCOC2CNC(=O)C(=O)NCCCN2CCOCC2)cc1C (configuration not stated),1.0%,-1.3%,-6.1,0.8%,-0.2%,-1.7
CC[C@@]1(O)C(=O)OCc2c1cc1n(c2=O)-c2cc3ccccc3nc2C1,/,/,-6.3,/,/,-12.0
CCOCCCNC(=O)c1c(N)n(-c2ccc3c(c2)OCO3)c2nc3ccccc3nc12,-1.2%,?,4.0,?,4.8%,9.5
CCc1ccc(S(=O)(=O)Nc2cc(SCC(=O)O)c(O)c3ccccc23)cc1,-6.4%,7.38µM*,29.7*,?,-9.6%,8.8
Brc1cccc2sc(N3CCN(c4ccccc4)CC3)nc12,-7.7%,31.3%,30.0*,0.0%,/,24.0*
Cc1ccc(-c2nc(N)s[n+]2-c2ccccc2)cc1,8.0%,53.0%,91.0*,-21.4%,23.6%,80.9*
CC12CCC(=O)N1C(C(=O)Nc1ccccc1N1CCCCC1)CS2 (configuration not stated),-1.8%,10.4µM*,/,?,/,/
O=C(Nc1ccc(N2CCOCC2)cc1)Nc1ccc(Cl)c(Cl)c1,-0.1%,/,39.9,?,-9.4%,19.5*
COc1cc(/C=C(/C#N)c2nc3ccccc3[nH]2)ccc1OCc1ccc(C(=O)O)o1,-8.2%,?,49.9,?,10.6%,10.4
CC(C)(C)NC(=S)Nc1ccc(Br)cc1,4.1%,12.3%,58.2*,12.2%,-52.7%,31.5*
O=C(NC1(C(F)(F)F)NC(=O)N(Cc2cccnc2)C1=O)c1ccccc1 (configuration not stated),-0.4%,6.9%,-8.6,13.5%,4.5%,1.0
CCOC(=O)c1ccccc1NC(=O)c1cccc2c1C(=O)N(C1CCN(C(=O)OCC)CC1)C2,9.7%,/,3.2,-3.2%,-64.5%,-3.7
COc1ccccc1-c1c(C)oc2c(CN3CCN(C)CC3)c(O)ccc2c1=O,13.3%,-18.4%,-3.0,-17.3%,2.7%,-2.4
CC(C)n1c(SCC(=O)Nc2ccc(N3CCOCC3)cc2)nnc1-c1ccco1,10.4%,-2.5%,18.9,-19.0%,2.3%,3.7
CCOC(=O)N1CCC(N(CCN(C)C)C(=S)Nc2cccc(OC)c2)CC1,2.7%,-5.3%,-2.5,7.38µM*,/,-9.2
CCOC(=O)c1cc(-c2ccco2)nc2c1c(C)nn2-c1cccc(Cl)c1,-4.5%,-12.4%,21.2,7.1%,3.8%,-5.3
O=C1c2ccccc2NC(c2cccc(O)c2)N1O (configuration not stated),1.0%,45.3%,25.6,0.2%,1.0%,16.2*
CCCCNc1c2c(nc3c(-c4ccccc4)c(C)nn13)CCC2,11.6%,/,8.9,9.28µM*,-7.7%,5.7
Cc1[nH]nc2c1C1(C(=O)N(Cc3ccc(Cl)cc3)c3ccccc31)C(C#N)=C(N)O2 (configuration not stated),-1.7%,13.1µM*,-8.0,33.9%,-53.6%,0.9
CCOC(=O)Cc1csc(NC(=O)c2ccc(Br)cc2)n1,-11.6%,21.2%,40.2,14.1%,-12.0%,8.3
Cc1cc(C)nc(NC(=O)CSc2nc3ccccc3o2)n1,-10.6%,/,57.8*,253.5%,-9.1%,51.3*
O=C(NNC(=O)c1cc(-c2ccco2)nc2ccccc12)c1ccccc1,-1.7%,?,20.9,?,0.4%,11.3
O=C(CSc1nc(=O)n(CCCN2CCOCC2)c2c1CCC2)Nc1ccc([N+](=O)[O-])cc1,1.4%,?,/,?,/,/
O=C(Nc1ccccc1Cl)c1ccc2nccnc2c1,11.0%,127.5%,66.8*,8.2%,-3.1%,24.9*
CCOc1ccc(Cn2ccnc2)cc1[N+](=O)[O-],12.6%,5.6%,-19.8,-6.1%,17.2%,-1.1
COc1cc(CNC2CCCC2)cc(Cl)c1OCc1ccccc1F,-25.2%,/,-17.5,?,-15.0%,0.3
O=C(Nc1ccc(F)cc1F)c1cc2nc3c(c(C(F)(F)F)n2n1)CCCC3,19.4%,128.9%,24.1,10.4µM*,5.6%,26.2*
O=c1c2ccccc2nc(/C=C/c2cc(Br)ccc2O)n1CCCO,-1.0%,1.31µM*,0.5,?,4.0%,-1.7
CCCNC(=O)c1c(N)n(-c2cc(OC)cc(OC)c2)c2nc3ccccc3nc12,0.7%,?,-0.5,10.4µM*,-43.2%,-1.9
